High-throughput results deposited in PubChem BioAssay by several laboratories.
CSC inhib = blocks cancer stem cells. cancer stem cell-like cells viability, luminescence. inhibition, % at 7.5 µM. 1.1% of 300,000 active; in the data active means inhibition above about 75%; inconclusive means no clear call, values can overlap the other calls; tested in HMLE shEcad cells
PP5 primary = inhibitors of human protein phosphatase 5 (PP5). purified PP5c, OMFP substrate fluorescence. P53041. inhibition, % at 6.7 µM. 0.18% of 320,000 active;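 active means inhibition above the campaign's mean inhibition across all tested compounds plus 3 SD, cut at about 9.5% in these data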;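 further: 0% = DMSO only and 100% = 100 µM cantharidin control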
PP1 inh = PP1-alpha (human) inhibition in PP5 counter-screen | inhibition, % at 6.7 µM | P62136 | purified PP1alpha, OMFP fluorescence | 0.9% of 320,000 active;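 active means inhibition above the mean inhibition of all tested compounds plus 3 SD, computed separately for each screening campaign, cut at about 15% in these data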
Target sequence (P62136 whole entry, looked up): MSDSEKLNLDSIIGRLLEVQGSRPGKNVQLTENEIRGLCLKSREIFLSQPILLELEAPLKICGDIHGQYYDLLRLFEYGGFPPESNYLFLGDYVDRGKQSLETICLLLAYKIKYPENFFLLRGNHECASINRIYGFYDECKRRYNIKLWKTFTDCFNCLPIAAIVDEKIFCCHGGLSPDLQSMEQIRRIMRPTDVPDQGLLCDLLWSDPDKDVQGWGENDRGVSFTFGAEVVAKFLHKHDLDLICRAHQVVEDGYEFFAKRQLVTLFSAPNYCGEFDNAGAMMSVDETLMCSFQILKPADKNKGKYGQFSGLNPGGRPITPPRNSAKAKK
ALR H2O2 inh = blocks human ALR sulfhydryl oxidase activity | P55789 | purified ALR, DTT oxidation, H2O2 HRP-luminol luminescence | inhibition, % (concentration not given with the values) | 3.8% of 290,000 active;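 active means mean replicate inhibition above about 79%, with every replicate also reaching it, limit read from the data; inconclusive means only one of the two criteria met; inactive means mean below limit and not every replicate reaching it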
Target sequence (P55789 whole entry, looked up): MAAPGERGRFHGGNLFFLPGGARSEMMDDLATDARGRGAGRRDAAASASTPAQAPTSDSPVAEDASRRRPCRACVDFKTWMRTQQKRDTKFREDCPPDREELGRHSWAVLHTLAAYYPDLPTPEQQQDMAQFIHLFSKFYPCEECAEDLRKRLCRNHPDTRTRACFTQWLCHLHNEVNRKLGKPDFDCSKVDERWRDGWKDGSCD
Calb FLC = affects C. albicans growth with fluconazole; C. albicans CaCi-2 (fluconazole-resistant clinical isolate) + fluconazole, Alamar Blue growth, 48 h; 0.57% of 300,000 active; AID 1979; growth inhibition, % (test concentration not listed);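 active means growth inhibition above about 58% in most replicates, limit read from the data, passing the limit was not always enough; inconclusive means exactly half the replicates above a set limit; inactive means most replicates below a set limit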;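 further: all wells also contain fluconazole at 8 µg/ml as a sub-toxic cotreatment; 0% = median of DMSO wells and 100% = median of geldanamycin control wells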
Active calls of the source: *; ? = inconclusive; . = not tested or not shown. In the library only some 5.4% were active in any assay of this set; here they are far more common.

SMILES	CSC inhib	PP5 primary	PP1 inh	ALR H2O2 inh	Calb FLC
Cc1cc(C)c2ccc(N)nc2c1O	24.8	2.2	-5.8	91.4*	107.3*
CCOc1cc(/C=N/Nc2nc3ccccc3[nH]2)cc(Br)c1OCC(=O)N(C)C	15.5	2.4	8.3	98.4*	-1.8
O=C(COC(=O)/C=C/c1ccccc1)NCCNC(=O)COC(=O)/C=C/c1ccccc1	-1.4	2.2	-4.3	-4.5	.
COc1ccc(-c2noc(CNS(=O)(=O)c3ccc(NC(C)=O)cc3)n2)cc1OC	5.2	-0.8	-2.5	-1.8	5.9
CCOc1ccc(N=Nc2c(N)[nH][nH]c2=O)cc1	2.3	0.6	-0.5	98.6*	10.1
Cc1nc(C)c(C(=O)N/N=C/c2cc(Br)ccc2O)s1	65.9	3.4	0.3	-1.2	89.0*
COc1cccc(N=Nc2c(N)[nH][nH]c2=O)c1	-13.2	-0.9	0.1	.	-2.0
COC(=O)c1ccc(S(=O)(=O)N2CCC(C(N)=O)CC2)n1C	-12.8	-0.8	-9.6	.	-13.6
COc1cc(/C=N\Nc2nc3ccccc3[nH]2)cc(OC)c1OC	6.0	1.5	1.5	98.8*	-0.1
COc1ccc2c(c1)Sc1ccccc1N2CCN(C)C	3.0	0.4	0.8	98.2*	-19.9
COc1ccc(CNc2ncc(-c3ccccc3)n2C)cc1	-5.9	5.4	-4.4	41.5	-6.6
Cc1occc1C(=O)N/N=C/c1ccc(N(C)C)cc1	-7.8	2.0	-4.9	93.7*	1.7
S=c1[nH]nc(C2CCCCC2)n1/N=C/c1cccc(Br)c1	.	-1.8	-5.0	.	8.5
O=C(NC(C(=O)N/N=C/c1ccccc1)c1n[nH]c(=O)c2ccccc12)c1ccccc1 (stereo not given)	.	-0.4	2.9	-5.3	10.0
COc1cc(OC)c(S(=O)(=O)N2CCN(C(=O)c3ccco3)CC2)cc1NC(C)=O	-19.0	0.6	-4.3	-3.4	7.4
COc1ccc(C(=O)N/N=C(\Cc2ncc[nH]2)c2ccccc2)cc1	40.7	3.0	-0.8	86.8*	98.1*
Cc1cc(=O)[nH]c(SCC(=O)Nc2ccc(S(=O)(=O)N3CCCCC3)cc2)n1	-11.0	2.0	-1.8	98.2*	0.3
O=[N+]([O-])c1ccc(NC(=S)NCCc2ccc(Cl)cc2)cc1	195.5*	5.9	7.3	-0.6	-22.1
O=S(=O)(Nc1cc(Sc2cccc3cccnc23)c(O)c2ccccc12)c1ccc(F)cc1	119.5*	-0.9	-1.6	.	2.1
CCOC(=O)CSc1nc(N2CCOCC2)c2c(c1C#N)CC(C)(C)OC2	-11.3	0.5	-2.8	0.2	0.1
CCCCCn1c(CN2CCN(C(=O)OCC)CC2)nc2c1c(=O)n(C)c(=O)n2C	-17.5	-1.8	-0.8	3.6	-16.7
COc1ccc(C(=O)NC(=S)NNC(=O)Cc2cccs2)cc1	7.8	1.5	-1.7	98.9*	9.8
CCN1CCN(c2cc(C(C)(C)C)nc3c(-c4ccccc4)c(C)nn23)CC1	139.8*	1.2	0.4	7.0	21.2
COc1cc(OC)cc(-c2nnc(SCC(=O)N(Cc3ccccc3)C(C)(C)C)o2)c1	113.1*	3.4	3.6	0.3	15.9
COC(=O)c1ccc(-n2ccnc2)cc1	-8.8	1.2	-1.8	-4.2	7.5
SMILES	CSC inhib	PP5 primary	PP1 inh	ALR H2O2 inh	Calb FLC
O=C1/C(=C\c2cc(Br)cc(Br)c2O)SC(=S)N1Cc1ccccc1	77.5*	4.3	0.0	13.1	0.8
CCOC(=O)N1CCN(C(=O)c2noc3c2COc2ccccc2-3)CC1	-0.4	-0.5	-3.2	-4.2	-1.1
O=C1CC(c2ccccc2)Cc2nc(NCc3ccco3)ncc21 (stereo not given)	1.1	-0.2	-1.0	-8.0	12.0
Cc1nc2c(C)cccc2cc1C(=O)N/N=C/c1cccc([N+](=O)[O-])c1	31.6	2.3	1.4	98.1*	-1.9
COC(=O)CSc1[nH]c2ccccc2c1[N+](=O)[O-]	14.3	1.2	1.5	99.7*	10.6
CC(=O)n1cc(Nc2ccc([N+](=O)[O-])cc2)c2ccccc21	-8.6	-2.5	-4.0	4.2	-7.5
CC(=NCc1cccc(Cl)c1)c1nc(-c2ccco2)oc1O	100.2*	2.6	-0.4	7.3	-0.5
COCCNC(=O)c1c(N)n(CCC2=CCCCC2)c2nc3ccccc3nc12	30.8	7.2	3.8	-6.8	-4.9
Cc1ccc(C(=O)Nc2ccc3c(c2)OCO3)cc1Cl	6.9	5.9	2.2	-5.2	-22.4
Cc1noc(C)c1C(=O)N1CCN(c2ccccc2O)CC1	.	-1.8	-4.8	98.8*	.
COC(=O)c1c(C(=O)OC)c(-c2ccc(OC)cc2)n2c1CCC2	-24.2	0.0	2.4	.	7.4
O=C1/C(=C/c2cccc([N+](=O)[O-])c2)Oc2cc(O)ccc21	-0.1	4.4	1.7	5.3	3.3
O=C1CC(c2ccco2)Cc2c1cnn2-c1nc2ccccc2s1 (stereo not given)	-19.7	-1.2	-1.1	26.8	-7.0
COc1cc(S(=O)(=O)N2CCCCCC2)c(OC)cc1Br	78.6*	5.5	-0.4	-17.8	-17.2
C=CCNC(=S)/C(=C(\[O-])c1ccc(Cl)cc1)[n+]1ccccc1	-10.9	0.2	-1.9	97.9*	1.7
CNc1c(NS(=O)(=O)c2ccc(C(C)(C)C)cc2)c(=O)oc2ccccc12	-1.7	1.2	-2.1	.	-0.3
COc1cc(OC)cc(C(=O)NC(=S)NNC(=O)Cc2cccs2)c1	8.3	4.0	0.4	99.3*	32.4
Cc1ccc(CNC(=O)CC2Nc3c4ccccc4nc(=S)n3C2=O)cc1 (stereo not given)	-8.8	1.4	0.8	17.5	5.8
COc1ccc(/C=C/C(=O)NC(=S)NNC(=O)c2cccs2)cc1OC	-0.1	-0.4	6.5	99.0*	-3.1
CCCCc1oc2ccccc2c1C(=O)c1cc(I)c(OCCN(CC)CC)c(I)c1	89.3*	0.1	10.3	.	.
CCOc1ccc(-c2cc3nc(C4CCN(C(=O)OC(C)(C)C)CC4)c(C(=O)O)cn3n2)cc1	40.7	2.8	9.4	98.0*	4.2
CCn1c(/C=C/c2ccc(O)c(O)c2)nc2ccccc2c1=O	41.9	.	.	99.6*	1.7
CN(C)CCCN1c2ccccc2Sc2ccccc21	-0.4	-0.2	-4.0	97.7*	.
O=C(NN1C(=O)/C(=C/c2ccc(O)c([N+](=O)[O-])c2)SC1=S)c1ccccc1Cl	7.5	5.8	10.1	10.2	2.3
COc1ccc(-c2noc(CCCC(=O)Nc3ccc(C(N)=O)cc3)n2)cc1	-2.5	4.4	2.0	-3.1	12.3
SMILES	CSC inhib	PP5 primary	PP1 inh	ALR H2O2 inh	Calb FLC
S=c1nc(-c2sccc2OCc2ccc(Cl)cc2Cl)[nH][nH]1	-3.5	0.9	-1.6	96.5*	11.7
Cn1c(N/N=C/c2c[nH]c3ccccc23)nc2ccccc21	-16.4	-1.8	-2.2	98.1*	83.6*
Cc1ccc(C)c(CN2C(=O)CSc3ccc(C(=O)N4CCCC4)cc32)c1	-20.0	1.1	-0.9	-0.9	-3.9
O=C(c1ccc2nccnc2c1)N1CCCC(Nc2ccc(F)c(F)c2)C1 (stereo not given)	-0.4	4.9	-1.6	1.6	-5.0
CCCc1c(O)nc(SCC(=O)O)[nH]c1=O	8.6	-3.0	0.4	39.7	3.2
O=C(/C=C/c1cccc([N+](=O)[O-])c1)c1ccc2c(c1)OCCO2	16.0	0.6	-0.6	95.8*	-2.9
CC1CCCCN1C(=O)C1CCN(S(=O)(=O)c2ccc(-n3cnnn3)cc2)CC1 (stereo not given)	.	0.9	-0.4	.	-2.1
CC(=O)Nc1ccc(N2CCOCC2)c(Cl)c1	.	1.1	-3.9	2.0	1.3
COc1ccc(/C=C/C(=O)c2ccoc2)cc1	12.8	-0.6	-0.1	6.3	-8.0
